Measurements from PubChem BioAssay (Tox21).
Records with an inconclusive call do not appear. Calls of active or inactive are those of the source. Calls follow the shape of the dose curve; as a rule, active = well fitted curve in the direction sought with a large enough effect in the repeat runs; inconclusive = weak or mixed curves; inactive = no such curve, though single readings can be large; an effect the other way counts as inactive or inconclusive.

Experiments:
[1] = qHTS assay to identify small molecule agonists of the RXR signaling pathway - cell viability counter screen (AID 1159529);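 also: HEK 293T cells carrying an RXR-alpha UAS beta-lactamase reporter; nearly all actives have a fitted effect of over 50% in size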
Summary of the method: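 Viability read-out for the RXR-alpha agonist qHTS: luminescent CellTiter-Glo signal after 30 min at RT. HEK 293T bla reporter cells, 2% charcoal-stripped FBS, 16 hr compound incubation; tetraoctyl ammonium bromide as cytotoxic control.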

[2] = qHTS assay to identify small molecule antagonists of the retinoid acid receptor (RAR) signaling pathway - cell viability counter screen (AID 1159551); also: nearly all actives have a fitted effect of over 35% in size
Summary of the method: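 Measured by luminescent ATP detection, viability reflects C3RL4 cells treated 6 h at 37 C with test chemicals in the presence of 1 uM (final) retinol.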

[3] = qHTS assay to identify small molecule agonists of the retinoic acid receptor (RAR) signaling pathway (AID 1159553); settings: C3RL4 RARE luciferase reporter, agonist, 6 h; activation: at 73.3 µM (top of the series)
Summary of the method: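 6 hr compound exposure (DMSO vehicle) of overnight-plated C3RL4 RARE-luc cells at 37 C; luminescence quantified after 30 min RT with luciferase reagent.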

[4] = qHTS assay to identify small molecule antagonists of the estrogen related receptor (ERR) signaling pathway from Tox21 library - cell viability counter screen (AID 1224834); also: nearly all actives have a fitted effect of over 30% in size
Summary of the method: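 Seeded ERR cells were rested 6 h at 37 C/5% CO2 before compounds, positive and negative controls or DMSO were added. Incubation continued for 17.5 h, and viability was then quantified by CellTiter-Fluor fluorescence.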

[5] = target: Luciferin 4-monooxygenase (Photinus pyralis) (UniProt P08659); assay: qHTS assay to identify small molecule inhibitors of firefly luciferase (AID 1224835); also: nearly all actives have a fitted effect of over 25% in size
Summary of the method: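 Quantitative HTS format; KM concentrations of both substrates. Purified P. pyralis FLuc activity quantified from luminescence images.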

[6] = qHTS assay to identify small molecule agonists of the constitutive androstane receptor (CAR) signaling pathway - cell viability counter screen (AID 1224836); also: nearly all actives have a fitted effect of over 45% in size
Summary of the method: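 Multiplexed viability check: HepG2-CYP2B6-hCAR cells, 15-point compound dosing, 0.75 uM PK11195 final, 23 h at 37 C, CellTiter-Fluor fluorescence.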

[7] = qHTS assay to identify small molecule antagonists of the constitutive androstane receptor (CAR) signaling pathway - cell viability counter screen (AID 1224837); also: nearly all actives have a fitted effect of over 45% in size; also: potency is read from the fitted curve at half-maximal effect
Summary of the method: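 To flag cytotoxic false antagonists, HepG2 hCAR/CYP2B6-2.2kb cells were treated 23 hr with 15-concentration compound series and 50 nM CITCO at 37 C/5% CO2; CellTiter-Fluor fluorescence was the measured end point.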

[8] = target: Nuclear receptor subfamily 1 group I member 3 (Homo sapiens) (UniProt Q14994); assay: qHTS assay to identify small molecule antagonists of the constitutive androstane receptor (CAR) signaling pathway (AID 1224838);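 also: HepG2 cells stably expressing hCAR with CYP2B6 luciferase reporter stimulated by CITCO; nearly all actives have a fitted effect of over 40% in size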
Summary of the method: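 Human hepatoma HepG2 cells expressing hCAR and a CYP2B6 promoter (2.2 kb) luciferase construct; compound titration (15 points) with 50 nM CITCO final, 24 h at 37 C/5% CO2; luminescence via ONE-Glo after 30 min at room temperature.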

[9] = target: Nuclear receptor subfamily 1 group I member 3 (Homo sapiens) (UniProt Q14994); assay: qHTS assay to identify small molecule agonists of the constitutive androstane receptor (CAR) signaling pathway (AID 1224839);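 also: HepG2 cells stably carrying human CAR and a CYP2B6 luciferase reporter; nearly all actives have a fitted effect of over 15% in size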
Summary of the method: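 Using human hepatoma HepG2 cells engineered with hCAR and a CYP2B6-2.2kb reporter, 15-concentration compound series were incubated 24 h alongside PK11195 at 0.75 uM final, with luminescence quantified afterwards.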

[10] = qHTS assay to identify small molecule antagonists of the retinoic acid receptor (RAR) signaling pathway (AID 1159552; also: nearly all actives have a fitted effect of over 50% in size)
Summary of the method: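 Using a RARE-driven luciferase construct in C3RL4 cells, retinol at 1 uM final provided the agonist stimulus while compounds were co-applied. After 6 hours at 37 C, luminescence was recorded to flag inhibitors of retinol signaling.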
% is scaled to controls: 0 for no effect and ±100 for the full control effect.

Nuclear receptor subfamily 1 group I member 3 (Homo sapiens), sequence (Q14994 whole entry, looked up): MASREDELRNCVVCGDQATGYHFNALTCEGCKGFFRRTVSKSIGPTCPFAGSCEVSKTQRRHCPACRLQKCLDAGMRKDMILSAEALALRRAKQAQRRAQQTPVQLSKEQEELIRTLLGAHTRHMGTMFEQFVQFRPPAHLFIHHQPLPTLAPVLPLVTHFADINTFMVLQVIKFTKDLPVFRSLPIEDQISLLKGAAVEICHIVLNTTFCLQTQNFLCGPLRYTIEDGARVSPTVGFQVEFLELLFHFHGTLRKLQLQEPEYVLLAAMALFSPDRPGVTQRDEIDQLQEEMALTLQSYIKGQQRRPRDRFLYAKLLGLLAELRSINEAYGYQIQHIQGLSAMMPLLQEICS
Luciferin 4-monooxygenase (Photinus pyralis), sequence (P08659 whole entry, looked up): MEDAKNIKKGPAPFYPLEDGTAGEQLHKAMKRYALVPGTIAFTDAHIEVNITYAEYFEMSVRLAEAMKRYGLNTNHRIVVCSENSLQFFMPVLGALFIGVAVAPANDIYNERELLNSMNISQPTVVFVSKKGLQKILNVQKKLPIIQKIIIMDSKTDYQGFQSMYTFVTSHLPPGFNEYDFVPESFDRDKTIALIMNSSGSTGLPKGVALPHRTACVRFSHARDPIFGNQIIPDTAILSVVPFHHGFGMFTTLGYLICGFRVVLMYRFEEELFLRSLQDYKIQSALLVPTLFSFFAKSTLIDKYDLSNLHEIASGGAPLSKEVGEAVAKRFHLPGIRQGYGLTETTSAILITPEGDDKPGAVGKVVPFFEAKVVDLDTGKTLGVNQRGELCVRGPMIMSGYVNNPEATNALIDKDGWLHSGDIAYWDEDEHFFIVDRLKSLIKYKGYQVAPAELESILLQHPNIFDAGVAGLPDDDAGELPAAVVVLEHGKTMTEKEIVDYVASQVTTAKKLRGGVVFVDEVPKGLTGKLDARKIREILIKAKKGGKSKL

FC(F)(F)/C(=N\OCC1OCCO1)c1ccc(Cl)cc1
inactive: outcome [1] | outcome [2] | Potency [3] | Potency [4] | Potency [5] | outcome [6] | Potency [7] | Potency [8] | Potency [9]

c1ccc(CNc2ncnc3nc[nH]c23)cc1
inactive: outcome [1] | outcome [2] | Potency [4] | Potency [5]

CC(C)(C)c1ccc(C=O)cc1
inactive: outcome [1] | outcome [2] | Potency [3] | Potency [4] | outcome [6] | Potency [7] | Potency [8] | Potency [9]

COC(/C=C(\C)CCC=C(C)C)OC
inactive: outcome [1] | outcome [2] | Potency [3] | Potency [4] | Potency [5] | outcome [6] | Potency [7]

CCCCCCCCCCCCCCCCI
inactive: activity change, negative = cytotoxicity [1] 14.9% [at 15.8 µM] | activity change, negative = cytotoxicity [2] -0.67% [at 19 µM] | Potency [3] | viability change, negative = cytotoxic [4] 1.65% [at 19 µM] | activity change, negative = inhibition [5] 0.965% [at 23.6 µM] | viability change, negative = cytotoxic [6] -8.08% [at 19 µM] | activity change, negative = cytotoxicity [7] -13% [at 19 µM]

CNCc1ccccc1
inactive: outcome [1] | outcome [2] | Potency [3] | Potency [4] | Potency [5] | outcome [6] | Potency [7]

Cc1cccc(NC(=S)N(C)C)c1
inactive: outcome [1] | outcome [2] | Potency [3] | Potency [4] | Potency [5] | outcome [6] | Potency [9]
active: Potency [7] 61.1 µM

FC(F)(F)c1ccc(Cl)cc1Cl
active: activation [3] 0.481%
inactive: outcome [1] | Potency [10] | Potency [4] | Potency [5] | outcome [6] | Potency [7]
